Measured values as given in the supplement of paper PMC9262897, “Low-cost anti-mycobacterial drug discovery using engineered E. coli” (Nature Communications, 2022).
Counter-ions that a name gives are not always drawn. ± gives the standard deviation of the averaged measurements.

Key:
Assay in all cases: growth (OD600 after 10 h); higher = more growth (less inhibition)
[1] = test system: E. coli TESEC Alr+ wild-type control; settings: compound 0.1 mM; raw OD600 reference: median of DMSO wells 0.241, cell-free background 0.041
Method: (§1)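 TESEC Mtb Alr E. coli, or the Alr+ wild-type control, in 384-well plates with Prestwick library compounds at 0.1 mM and 1% DMSO, across arabinose induction levels of 1E3 to 1E7 nM. Growth is read as OD600 after 10 h at 37 °C in triplicate biological replicates.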

[2] = test system: E. coli TESEC Mtb Alr; settings: compound 0.1 mM
Method: as §1

[3] = test system: E. coli TESEC Mtb Asd; settings: compound 0.1 mM
Method: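 TESEC E. coli strains in which the native enzyme is deleted and replaced by arabinose-inducible Mtb Asd, DapB, CysH or TrpD, each grown in its selective medium. Strains were screened against the Prestwick library at 0.1 mM and 1% DMSO in 384-well format at low and high arabinose induction. Growth is read as OD600 after 10 h in triplicate.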

[4] = test system: E. coli TESEC Alr+ wild-type control; settings: compound 0.1 mM; raw OD600 reference: median of DMSO wells 0.49, cell-free background 0.052
Method: (§2)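 TESEC Mtb Alr E. coli (ΔaraC ΔtolC ΔentC Δalr ΔdadX, arabinose-inducible Mtb Alr) or the Alr+ wild-type control strain, grown in defined M9-fructose medium without D-alanine in 96-well plates with Prestwick library compounds at 0.1 mM and 1% DMSO. Low Alr induction is 0.1 µM arabinose and high induction is 10 mM arabinose.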

[5] = test system: E. coli TESEC Mtb Alr; settings: compound 0.1 mM; remark: listed apart in the source
Method: as §2

[6] = arabinose 1000 nM, raw OD600 reference: median of DMSO wells 0.294, cell-free background 0.041
[7] = arabinose 10000 nM, raw OD600 reference: median of DMSO wells 0.264, cell-free background 0.041
[8] = arabinose 100000 nM, raw OD600 reference: median of DMSO wells 0.201, cell-free background 0.041
[9] = arabinose 1000000 nM, raw OD600 reference: median of DMSO wells 0.193, cell-free background 0.041
[10] = arabinose 10000000 nM, raw OD600 reference: median of DMSO wells 0.146, cell-free background 0.041
[11] = arabinose induction (level): High, raw OD600 reference: median of DMSO wells 0.331, cell-free background 0.041
[12] = arabinose induction (level): Low, raw OD600 reference: median of DMSO wells 0.417, cell-free background 0.041
[13] = arabinose 100 nM, raw OD600 reference: median of DMSO wells 0.413, cell-free background 0.052
[14] = arabinose 10000000 nM, raw OD600 reference: median of DMSO wells […], cell-free background 0.052

Row | SMILES | growth [1] | growth [2, 6] | growth [2, 7] | growth [2, 8] | growth [2, 9] | growth [2, 10] | growth [3, 11] | growth [3, 12] | growth [4] | growth [5, 13] | growth [5, 14]
1 | CN[C@H](CC(C)C)C(=O)N[C@H]1C(=O)N[C@@H](CC(N)=O)C(=O)N[C@H]2C(=O)N[C@H]3C(=O)N[C@H](C(=O)N[C@H](C(=O)O)c4cc(O)cc(O)c4-c4cc3ccc4O)[C@H](O)c3ccc(c(Cl)c3)Oc3cc2cc(c3O[C@@H]2O[C@H](CO)[C@@H](O)[C@H](O)[C@H]2O[C@H]2C[C@](C)(N)[C@H](O)[C@H](C)O2)Oc2ccc(cc2Cl)[C@H]1O [Vancomycin hydrochloride] | 0.0502 ± 0.0016 | 0.084 ± 0.073 | 0.03873 ± 0.00032 | 0.0413 ± 0.0026 | 0.0388 ± 0.00044 | 0.0471 ± 0.0044 | 0.0662 ± 0.0062 | 0.0563 ± 0.011 | 0.0581 ± 0.0048 | 0.217 ± 0.15 | 0.0507 ± 0.00062
2 | O=C(N/N=C/c1ccc([N+](=O)[O-])o1)c1ccc(O)cc1 [Nifuroxazide] | 0.148 ± 0.0071 | 0.217 ± 0.018 | 0.0914 ± 0.0034 | 0.164 ± 0.022 | 0.0664 ± 0.0028 | 0.133 ± 0.0085 | 0.053 ± 0.00057 | 0.0519 ± 0.0049 | 0.0581 ± 0.0039 | 0.0646 ± 0.0031 | 0.0578 ± 0.0014
3 | CC(=O)[C@H]1CC[C@H]2[C@@H]3CC=C4C[C@@H](O)CC[C@]4(C)[C@H]3CC[C@]12C [Pregnenolone] | 0.166 ± 0.0078 | 0.235 ± 0.015 | 0.239 ± 0.016 | 0.173 ± 0.029 | 0.136 ± 0.0035 | 0.159 ± 0.0019 | 0.168 ± 0.026 | 0.343 ± 0.034 | 0.458 ± 0.0056 | 0.398 ± 0.0084 | 0.2327 ± 0.0018
4 | CN1CCC(=C2c3ccccc3Sc3ccccc32)CC1 [Pimethixene maleate] | 0.0726 ± 0.0016 | 0.0585 ± 0.013 | 0.0419 ± 0.00051 | 0.0556 ± 0.0055 | 0.0414 ± 0.00026 | 0.05003 ± 0.00025 | 0.118 ± 0.028 | 0.161 ± 0.0073 | 0.0544 ± 0.0021 | 0.362 ± 0.078 | 0.0659 ± 0.0097
5 | CCCOc1ccccc1-c1nc2[nH]nnc2c(=O)[nH]1 [Zaprinast] | 0.205 ± 0.0049 | 0.229 ± 0.0072 | 0.257 ± 0.0057 | 0.162 ± 0.016 | 0.173 ± 0.0024 | 0.138 ± 0.0042 | 0.268 ± 0.029 | 0.313 ± 0.046 | 0.507 ± 0.057 | 0.396 ± 0.0084 | 0.289 ± 0.0088
6 | OCCN(CCO)c1nc(N2CCCCC2)c2nc(N(CCO)CCO)nc(N3CCCCC3)c2n1 [Dipyridamole] | 0.0642 ± 0.0085 | 0.0575 ± 0.0086 | 0.0482 ± 0.0011 | 0.0725 ± 0.015 | 0.05417 ± 0.00046 | 0.135 ± 0.016 | 0.079 ± 0.002 | 0.0913 ± 0.034 | 0.0816 ± 0.027 | 0.068 ± 0.006 | 0.0709 ± 0.0012
7 | N=C(N)c1ccc(OCCCCCOc2ccc(C(=N)N)cc2)cc1 [Pentamidine isethionate] | 0.0725 ± 0.0026 | 0.0837 ± 0.0024 | 0.0536 ± 0.0012 | 0.0903 ± 0.001 | 0.0538 ± 0.0022 | 0.095 ± 0.001 | 0.0804 ± 0.013 | 0.0745 ± 0.01 | 0.194 ± 0.068 | 0.28 ± 0.16 | 0.0605 ± 0.0026
8 | Cc1ccc(-c2ncc(Cl)cc2-c2ccc(S(C)(=O)=O)cc2)cn1 [Etoricoxib] | 0.17 ± 0.0023 | 0.241 ± 0.006 | 0.213 ± 0.0045 | 0.184 ± 0.014 | 0.15 ± 0.0079 | 0.161 ± 0.0033 | 0.266 ± 0.076 | 0.241 ± 0.0033 | 0.388 ± 0.0074 | 0.414 ± 0.0091 | 0.281 ± 0.018
